According to PubChem BioAssay (NCI):
This is part of a sample that, as a whole, favours compounds with a hit. Of some 83,000 tested, about 20% had one in any assay.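 Treatment: one concentration, 48 hours, 96-well format. Scoring: percent growth, with anything below 10 considered active.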 A number with no mark means an inactive call. Active and inactive are the calls of the source.

Key:
Assay in all cases: NCI-60 one-dose screen, 48 h (100 = growth as untreated, 0 = no growth, -100 = all killed)
Conditions in all cases: 10 µM unless noted
[1] = system: HCT-15 colon
[2] = system: HT29 colon
[3] = system: SNB-75 CNS
[4] = system: SNB-19 CNS
[5] = system: U251 CNS
[6] = system: PC-3 prostate
[7] = system: SK-MEL-5 melanoma
[8] = system: UACC-62 melanoma
[9] = system: LOX IMVI melanoma
[10] = system: SK-MEL-28 melanoma
[11] = system: SK-MEL-2 melanoma
[12] = system: EKVX NSCLC
[13] = system: UO-31 renal
[14] = system: TK-10 renal
[15] = system: ACHN renal
[16] = system: CAKI-1 renal
[17] = system: A498 renal
[18] = system: CCRF-CEM leukemia
[19] = system: MOLT-4 leukemia

SMILES	growth [1]	growth [2]	growth [3]	growth [4]	growth [5]	growth [6]	growth [7]	growth [8]	growth [9]	growth [10]	growth [11]	growth [12]	growth [13]	growth [14]	growth [15]	growth [16]	growth [17] [%]	growth [18]	growth [19]
COC(=O)c1cc(C(=O)C(F)(F)F)n2c3ccccc3c3ccccc3c12	93.8%	96.1%	6.37% (active)	67.8%	70.1%	66.8%	95.8%	69.3%	77.2%	111%	97.6%	78.3%	39%	73.7%	18.2%	43.1%	120	97.6%	97.4%
COc1ccc(NC(=O)CSc2nnc(-c3ccc(-c4nc5ccccc5[nH]4)cc3)o2)cc1	18.2%	18%	63.4%	-5.58% (active)	-68.2% (active)	25.1%	14%	17.8%	-63.9% (active)	-72.3% (active)	61.8%	53.2%	97.7%	96.8%	35.4%	41.5%	147	50.7%	35.9%
O=C(Nc1nc2ccccc2s1)Nc1ccccc1Cl	94.3%	98.5%	20.4%	70.4%	55.7%	85.3%	95.3%	93.8%	79.4%	102%	99.9%	64.5%	66.8%	84.7%	–	45.2%	162	97.5%	107%
Cc1cnc2ccc(Oc3ccccc3-c3ccccc3)nn12	103%	108%	126%	99.7%	100%	105%	107%	101%	97.9%	113%	108%	100%	90.1%	106%	105%	94.5%	116	103%	107%
Cc1cc(C2(c3cc(C)c(OCC(O)CNc4c(C)n(C)n(-c5ccccc5)c4=O)cc3C(C)C)OC(=O)c3ccccc32)c(C(C)C)cc1OCC(O)CNc1c(C)n(C)n(-c2ccccc2)c1=O (stereo unspecified)	19.7%	13.4%	46.6%	48.9%	22.5%	12.9%	-25.3% (active)	24.4%	18.3%	33.8%	-5.35% (active)	16.3%	–	24.8%	17.1%	21.9%	55.4	12.3%	13.1%
O=C(NN1C(=O)/C(=C/C=C/c2ccc([N+](=O)[O-])o2)SC1=S)c1ccc(O)cc1	-73% (active)	-67.7% (active)	-65.1% (active)	-100% (active)	-91.4% (active)	-67.2% (active)	-100% (active)	-99.3% (active)	-84.8% (active)	-100% (active)	-89.4% (active)	-98.1% (active)	-92.7% (active)	-99.3% (active)	-100% (active)	-100% (active)	14.6	-24% (active)	-40.7% (active)
O=C(N=Nc1c(O)[nH]c2ccc(Br)cc12)c1ccc2nc(-c3ccc(Cl)cc3)[nH]c2c1	58.9%	10.7%	-18% (active)	-27.2% (active)	-91.8% (active)	10%	37.3%	-74.8% (active)	-100% (active)	-96.3% (active)	2.45% (active)	-14.1% (active)	73.2%	54.3%	50.5%	68.1%	115	7.74% (active)	-0.379% (active)
